The values below come from PubChem BioAssay AID2455 (National Center for Advancing Translational Sciences (NCATS), 2010).

The other results are listed elsewhere or left out. Results filed as inconclusive are left out. The source made the active and inactive calls. Calls follow the shape of the full dose curve.

Chain of Vitamin D3 receptor (Homo sapiens) (P11473 whole entry, looked up, the tested form may be a part): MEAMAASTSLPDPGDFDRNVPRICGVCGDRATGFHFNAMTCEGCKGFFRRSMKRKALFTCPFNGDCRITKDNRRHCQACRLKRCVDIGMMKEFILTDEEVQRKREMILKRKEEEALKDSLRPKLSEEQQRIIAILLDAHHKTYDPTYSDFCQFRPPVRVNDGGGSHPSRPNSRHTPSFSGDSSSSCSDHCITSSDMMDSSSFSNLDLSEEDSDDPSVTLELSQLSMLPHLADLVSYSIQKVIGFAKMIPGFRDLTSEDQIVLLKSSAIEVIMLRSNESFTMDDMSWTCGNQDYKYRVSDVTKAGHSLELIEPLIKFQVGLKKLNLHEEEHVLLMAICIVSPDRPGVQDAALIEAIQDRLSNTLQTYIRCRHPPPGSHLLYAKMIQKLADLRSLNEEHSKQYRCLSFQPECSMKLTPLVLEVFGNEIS

The target in this test is Vitamin D3 receptor (Homo sapiens) (UniProt P11473). In words: Vitamin D Receptor Selectivity Assay for Inhibitors of the Interaction of Thyroid Hormone Receptor and Steroid Receptor Coregulator 2. The following applies: VDR LBD/SRC2-3 peptide, fluorescence polarization, 3 h. The text has this:
NIH Molecular Libraries Probe Production Network [MLPCN] NIH Chemical Genomics Center [NCGC] MLPCN Grant: DK058080 Assay Provider: R. Kip Guy, St. Jude Children's Research Hospital NCGC Assay Overview: Thyroid receptor (TR) regulates many homeostatic processes including basal metabolism, cardiovascular function, body weight, and lipid trafficking. TR modulators are potential therapeutics for obesity and hyperlipidemias but current thyroid analogs have undesirable side effects, particularly cardiac stimulation. This secondary assay characterized compounds identified in the qHTS for Inhibitors of the Interaction of Thyroid Hormone Receptor and Steroid Receptor Coregulator 2 (PubChem AID 1485) for selectivity against the vitamin D receptor (VDR). […] Small molecule inhibitors that block the interaction of VDR and SRC2-3 are detected by a decrease in fluorescence polarization. […] Quantification of the vitamin D receptor-coregulator interaction. […]
NCGC Assay Protocol Summary: Twenty uL/well 1 uM VDR and 5 nM Alexa Fluor 647 SRC2-3 peptide in buffer (25 mM PIPES, pH 6.75, 50 mM NaCl, 0.01% NP-40, 6 uM LG190178, and 4% DMSO) was dispensed into black solid 384-well plates (Costar 3710) using a Biomek FX (Beckman Coulter) liquid handling system. […] The plates were read by an Envision (Perkin Elmer) to detect fluorescence polarization of Alexa Fluor 647 (620 nm excitation and 688 nm emission).
Background: Fluorescence polarisation rises when a labelled molecule tumbles more slowly, as on binding a larger partner.
Turning to `O=C(COC(=O)c1cccc([N+](=O)[O-])c1)NC1C2CC3CC(C2)CC1C3` (stereo unspecified), the compound was classed as inactive.
